Screening data deposited in PubChem by several laboratories.
L major viab = inhibitors of Leishmania major promastigote growth | Leishmania major promastigotes, resazurin fluorescence viability | inhibition, % at 10 µM | actives 9% (n = 200,000); in the data active = inhibition above about 50%;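 also: promastigotes grown with compound for 44 hours at 28 °C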
KCC2 mod = modulates chloride dependent transport by human KCC2 | KCC2 cells, thallium flux FluoZin-2 fluorescence | Q9H2X9 | AID 1456 | B-score of Tl+ flux slope (higher = more flux/activation; lower = inhibition) at 10 µM | actives 2.2% (n = 190,000);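 active = thallium flux slope and its plate-corrected score both differing from the plate sample mean at a set confidence after two filtering rounds, in either direction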;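 also: slope of fluorescence scaled to starting intensity during 10 to 20 s after thallium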
ROMK mod = modulates human ROMK potassium channel activity. Tet-inducible ROMK, thallium flux fluorescence; actives lie on both sides. B-score at 10 µM. actives 2% (n = 130,000). P48048. AID 1918;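 active = signal ratio slope over the read window, or its plate-corrected B-score, at least 3 SD from the plate mean, either direction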;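 also: B-score of the F/F0 ratio slope over 7 to 12 s after thallium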
Target sequence (P48048 whole entry, looked up): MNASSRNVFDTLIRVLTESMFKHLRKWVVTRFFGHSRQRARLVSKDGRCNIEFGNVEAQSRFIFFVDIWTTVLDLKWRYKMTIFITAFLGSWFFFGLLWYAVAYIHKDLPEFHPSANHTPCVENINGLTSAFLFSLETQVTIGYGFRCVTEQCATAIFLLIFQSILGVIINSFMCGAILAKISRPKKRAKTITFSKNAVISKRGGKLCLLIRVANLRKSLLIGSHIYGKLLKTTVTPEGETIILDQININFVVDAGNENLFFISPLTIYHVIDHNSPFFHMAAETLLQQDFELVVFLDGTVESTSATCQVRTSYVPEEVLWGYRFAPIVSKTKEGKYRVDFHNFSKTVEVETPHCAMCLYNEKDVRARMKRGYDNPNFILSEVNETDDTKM
WT yeast gro inh = growth inhibition of WT yeast, mitochondrial fusion screen. mitochondrial fusion phenotypic screen, WT strain. inhibition, % at 10 µM. actives 2.1% (n = 190,000). AID 1362; in the data active = inhibition above about 58%; tested in S. cerevisiae
Insulin prom up = MIN6 insulin promoter up-regulation; MIN6 insulin promoter-GFP reporter, high-content imaging; stronger effect = higher value; z-score at 5 µM; actives 0.3% (n = 190,000); AID 1625;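 active = z-score above 3 at 5 µM with at least 500 cells counted in the well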
Insulin prom inh = TRM-6 insulin promoter activity inhibition; TRM-6 cells (human fetal islet line), insulin promoter-eGFP reporter, imaging; reporter expression induced with tamoxifen; inhibition, % at 2 µM; actives 0.9% (n = 130,000); AID 1273;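 active = inhibition above the mean plus 3 SD, with well images judged a real hit on visual review, cut at about 60% in these data, passing the limit was not always enough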
Each line names hits and unclear results; the compound was inactive in the other large screens. A selection: hits, their analogues and other compounds. The true share with any hit is near 12%.

CC1(C)CC(=O)C(C=NCCN2CCN(C(=O)C34CC5CC(CC(C5)C3)C4)CC2)=C(O)C1	none (no result: L major viab, KCC2 mod, WT yeast gro inh, Insulin prom up, Insulin prom inh)
CC1CCCN(CCC(=O)Nc2ccc3c(c2)CCC3)C1 (stereo not drawn)	L major viab 61 (no result: ROMK mod)
Nc1cc(Cl)ccc1Oc1ccc2ccccc2c1	none
Cc1ccc(S(=O)(=O)c2c(N)n(CC3CCOC3)c3nc4ccccc4nc23)cc1 (stereo not drawn)	L major viab 60.1 (no result: ROMK mod, Insulin prom inh)
Oc1c(N=NC(=S)Nc2ccccc2F)c2ccccc2n1Cc1ccc(Cl)cc1	L major viab 95.7 (no result: Insulin prom inh)
Cc1cc(Cl)ccc1NC(=S)NCc1ccccc1	none (no result: ROMK mod)
CN(C)c1nc(N/N=C/c2c[nH]c3ccccc23)nc(N2CCOCC2)n1	none (no result: Insulin prom inh)
Cn1nc([N+](=O)[O-])nc1Oc1ccccc1F	none (no result: Insulin prom inh)
CCOC(=O)C(C)N1C(=O)S/C(=C/c2ccc3c(c2)n(C)c(=O)n3C)C1=O (stereo not drawn)	L major viab 67.4 (no result: Insulin prom inh)
Cc1cccc(NC(=S)Nc2cccc(C)n2)n1	none (no result: L major viab, ROMK mod, WT yeast gro inh, Insulin prom inh)
CCC1(CC)Cc2ccccc2-c2nc(-c3ccccc3)oc(=O)c21	none (no result: KCC2 mod)
CCOc1ccc(-n2cc(-c3ccccc3)c3c(N4CCOCC4)ncnc32)cc1	WT yeast gro inh 59
Cc1ccc2nc(Cl)c(C3CC(c4cccs4)=NN3S(C)(=O)=O)cc2c1 (stereo not drawn)	L major viab 84
CC(=O)N1c2ccc3ccccc3c2C(C)CC12CCCCC2 (stereo not drawn)	WT yeast gro inh 87
O=C(c1cc(C2CC2)nc2ccccc12)N1N=C(C(F)F)CC1(O)C(F)F (stereo not drawn)	none (no result: ROMK mod)
NNC(=O)c1ccc(COc2ccc3ccccc3c2)cc1	none (no result: L major viab, ROMK mod, WT yeast gro inh, Insulin prom inh)
CC/C(O)=C(\C#N)c1nnc2n1CCCCC2	none (no result: ROMK mod)
CCN(C(=O)c1ccco1)c1nnc(-c2ccc(OC)cc2)s1	none
CCOC(=O)c1c(CSc2ccccc2)n(C)c2ccc(O)c(CN3CCOCC3)c12	none (no result: Insulin prom inh)
O=C(CO/N=C/c1cccc([N+](=O)[O-])c1)NC1CCCCC1	none (no result: ROMK mod)
CC(C)Cn1c(/C=C/c2ccco2)nc2ccccc21	L major viab 61 (no result: ROMK mod, Insulin prom up, Insulin prom inh)
CC(C)OCC1CC(CC(=O)Nc2ccc([N+](=O)[O-])cc2)C(=O)O1 (stereo not drawn)	none (no result: Insulin prom inh)
O=C1C2C3C=CC(C3)C2C(=O)N1CCN1CCN(Cc2ccc([N+](=O)[O-])cc2)CC1 (stereo not drawn)	L major viab 71.9 (no result: ROMK mod)
CCn1c(=S)sc2c(=O)n(-c3ccccc3)c(SC)nc21	L major viab 87.1 (no result: KCC2 mod)
CCOC(=O)C1=NN(c2ccccc2)C2=NC(C)=C(C(=O)OC)C(c3ccc(C)cc3)N12 (stereo not drawn)	WT yeast gro inh 70.4 (no result: Insulin prom up)
CCN1CCN(c2cc(=O)n(-c3cc(Cl)ccc3C)c(=O)[nH]2)CC1	none (no result: ROMK mod)
O=C(CN1CCN(c2ccccc2)CC1)Nc1ccc2c(c1)OCCO2	none (no result: Insulin prom inh)
Cc1cccc(C(=O)Nc2cccc(Br)c2)c1[N+](=O)[O-]	none (no result: Insulin prom inh)
COc1ccc(-c2csc(/C(C#N)=C\c3ccc(OC)c([N+](=O)[O-])c3)n2)cc1	L major viab 91
Nc1c2c(nc3sc4c(c13)CCCC4)-c1ccccc1CC2	none (no result: L major viab, ROMK mod, WT yeast gro inh, Insulin prom inh)
Fc1ccc(CNC(=S)Nc2ccc(Cl)cc2Cl)cc1	none (no result: ROMK mod, Insulin prom inh)
COc1ccc(C2=C(Nc3ccc(F)cc3)c3ccccc3C2=O)cc1	none (no result: Insulin prom up)
CN1CCN(C(CNS(=O)(=O)c2ccc(Cl)cc2)c2cccnc2)CC1 (stereo not drawn)	none (no result: ROMK mod)
Cc1ccc(Cl)cc1NC(=S)NCCCSC1CCCCC1	WT yeast gro inh 86.2 (no result: Insulin prom up)
OCCc1ccc(-c2ccc(Cl)cc2)o1	none
Cc1ccccc1N1CCN(c2ncnc3scc(-c4cccs4)c23)CC1	WT yeast gro inh 65, Insulin prom up inconclusive (no result: KCC2 mod, ROMK mod)
CCN(CC)S(=O)(=O)c1ccc(Oc2ccccc2)cc1	L major viab 99 (no result: ROMK mod, WT yeast gro inh)
Cc1ccc(OCCn2cnc3c(N)ncnc32)cc1	none (no result: ROMK mod)
COc1cc2c(cc1OC)CN(Cc1cc(=O)oc3cc(C)c(C)cc13)CC2	none
Cc1cccc(NC(=O)N(Cc2nc3ccccc3c(=O)[nH]2)C2CCCC2)c1	WT yeast gro inh 78 (no result: KCC2 mod)
COc1ccc(C2CC(C(F)(F)F)n3nc(C(=O)Nc4c(C)n(C)n(-c5ccccc5)c4=O)c(Cl)c3N2)cc1 (stereo not drawn)	L major viab 69
N#CCSc1nc2sc3c(c2c(=O)n1C1CCCCC1)CCCC3	L major viab 56.4 (no result: KCC2 mod, Insulin prom inh)
O=C(Nc1ccc(Cl)c(Cl)c1)Nc1ccc(N2CCCC2)c(S(=O)(=O)Nc2ccccc2Cl)c1	L major viab 99 (no result: Insulin prom up)
COc1ccc(C(C(=O)NC(C)C)N(C(=O)CCC(=O)Nc2nccs2)c2ccccc2F)cc1 (stereo not drawn)	none (no result: Insulin prom inh)
C=CCn1c(SCc2cccc3ccccc23)nnc1-c1cccnc1	L major viab 50.4 (no result: ROMK mod)
O=C(Nc1ccc(Cl)cc1)N1CCCC1	L major viab 96.0 (no result: ROMK mod)
COC(CNC(=O)c1ccc2nc(-c3ccccc3)c(-c3ccccc3)nc2c1)OC	none
COc1ccc(NC(=S)NNC(=O)c2ccccc2OC(F)F)cc1	none (no result: Insulin prom up)
CC(=O)NN1C(=O)c2ccc(Oc3cccc([N+](=O)[O-])c3)cc2C1=O	none (no result: ROMK mod, Insulin prom up)
Cc1cccc(NC(=S)NC2CCCCC2)n1	WT yeast gro inh 68 (no result: Insulin prom inh)
CCC1(C)CC(CCNS(=O)(=O)c2ccc(C)cc2)(c2ccc(C)cc2)CCO1 (stereo not drawn)	L major viab 51.8 (no result: ROMK mod)
CCNC(=S)N(CCc1ccccc1C)Cc1cc2cc(OC)c(OC)cc2[nH]c1=O	L major viab 75.4
CCOC(=O)c1c(C)oc2c1c(C(c1cccnc1)N1CCCCC1)c(O)c1ccccc12 (stereo not drawn)	L major viab 98, WT yeast gro inh 71
CCOc1ccc(C(=O)C(CCC(CN(C)C)C(=O)c2ccc(OCC)cc2)CN(C)C)cc1 (stereo not drawn)	L major viab 100.5, WT yeast gro inh 63.6, Insulin prom up inconclusive (no result: ROMK mod, Insulin prom inh)
O=C(Cn1nnc(-c2ccccc2F)n1)OCC(=O)c1ccccc1	none (no result: Insulin prom inh)
COC(=O)CSc1nc(N)c2c3c(sc2n1)CCCC3	L major viab 70.6 (no result: Insulin prom inh)
CSc1nnc(-c2ccc(F)cc2)o1	none (no result: ROMK mod)
C=CCSc1nccc(-c2nn(-c3ccc(C)cc3)ccc2=O)n1	none (no result: ROMK mod)
CCN(c1ccccc1)S(=O)(=O)c1ccc(Oc2ccc(-n3ccnc3)cc2)nc1	L major viab 76 (no result: Insulin prom up)
COc1cc(SC)ccc1C(=O)NCC1CCCO1 (stereo not drawn)	WT yeast gro inh 86 (no result: ROMK mod, Insulin prom up)
Cc1ccc(-c2nnn(CC(=O)N(c3ccccc3F)C(C(=O)NCC3CCCO3)c3c[nH]c4ccccc34)n2)cc1 (stereo not drawn)	L major viab 87.9 (no result: ROMK mod, Insulin prom up)
CCCOc1ccc(N2C(=O)CC(NCc3cccs3)C2=O)cc1 (stereo not drawn)	none (no result: Insulin prom up)
FC(F)(F)c1ccc(/C=N/N2CCN(Cc3ccccc3)CC2)cc1	L major viab 54
O=C1C(NS(=O)(=O)c2ccc(Cl)cc2)=C(N2CCCCC2)C(=O)c2ccccc21	L major viab 89 (no result: ROMK mod, Insulin prom inh)
Cc1cc(N/C=C/C(=O)c2cccc3ccccc23)no1	none
COc1ccc(OC)c(/C=C/C(=O)OCC(=O)Nc2cccc(C(C)=O)c2)c1	L major viab 66
Cc1cc2nccc(-c3ccncc3)n2n1	none (no result: Insulin prom inh)
